Measured values published in the supplement of paper PMC7261846.
± gives the uncertainty stated by the source.

Test system: Candida albicans SNY425 biofilm
Assay: biofilm OD600 with compound plus antifungal (OD600 (absorbance)); higher = more biofilm remaining
Settings: assay detail: sustained inhibition (compound + antifungal during 90-min adherence and 24-h growth)

SMILES | biofilm OD600
C[C@H](CS)C(=O)N1CCC[C@H]1C(=O)O [Captopril] + OC(Cn1cncn1)(Cn1cncn1)c1ccc(F)cc1F [fluconazole] (first compound 12.5 µM) | 0.167 ± 0.01
NCCCC[C@H](N[C@@H](CCc1ccccc1)C(=O)O)C(=O)N1CCC[C@H]1C(=O)O [Lisinopril] + C[C@@H]1[C@H](O)[C@@H](C)/C=C/C=C/C=C/C=C/C=C/C=C/C=C/[C@H](O[C@@H]2O[C@H](C)[C@@H](O)[C@H](N)[C@@H]2O)C[C@@H]2O[C@](O)(C[C@@H](O)C[C@@H](O)[C@H](O)CC[C@@H](O)C[C@@H](O)CC(=O)O[C@H]1C)C[C@H](O)[C@H]2C(=O)O [amphotericin B] (first compound 12.5 µM) | 0.173 ± 0.014
CCC[C@@]1(CCc2ccccc2)CC(O)=C([C@H](CC)c2cccc(NS(=O)(=O)c3ccc(C(F)(F)F)cn3)c2)C(=O)O1 [tipranavir] + OC(Cn1cncn1)(Cn1cncn1)c1ccc(F)cc1F [fluconazole] (first compound 12.5 µM) | 0.143 ± 0.0085
NC(N)=NCCC[C@H](NC(=O)[C@@H]1CCCN1C(=O)[C@H](N)Cc1ccccc1)C(=O)CCl + CC[C@H](C)C[C@H](C)CCCCCCCCC(=O)N[C@H]1C[C@@H](O)[C@@H](NCCN)NC(=O)[C@@H]2[C@@H](O)CCN2C(=O)[C@H]([C@H](O)CCN)NC(=O)[C@H]([C@H](O)[C@@H](O)c2ccc(O)cc2)NC(=O)[C@@H]2C[C@@H](O)CN2C(=O)[C@H]([C@@H](C)O)NC1=O [caspofungin] (first compound 12.5 µM) | 0.189 ± 0.011
